According to PubChem BioAssay (NCATS):
Records with an inconclusive call do not appear. Entries that show only a call come without a potency. Activity calls are given as the source filed them. The call rests on the fitted dose curve; in most records, active means well fitted inhibition curve with a large enough effect; inconclusive means small, poorly fitted or top-dose-only effect, or effect the other way; inactive means flat fitted curve, though single readings scatter.

Assay: qHTS for Inhibitors of Plasmodium falciparum (GB4) proliferation (AID 504315); further: nearly all actives have a fitted effect of over 50% in size
Settings: P. falciparum GB4 in erythrocytes, SYBR Green DNA, 72 h; series mostly up to 6.7 µM
Source text: Plasmodium falciparum is a virulent malarial parasite that kills 1-2 million people worldwide each year. Malaria not only inflicts tremendous suffering and morbidity on the human population, but has dramatically influenced the course of civilization with profound sociological and economic implications (Shah, S. 2010). Transmitted by mosquitoes, the sporozoite form of the parasite enters the blood stream to infect hepatocytes, where they become merozoites that infect red blood cells (erythrocytes). Within erythrocytes, merozoites begin a […] cycle of growth and division, after which the parasite is released to infect new red blood cells. Gametocytes, which form within erythrocytes as well, circulate in the bloodstream and are ingested by the mosquito, thereby completing the life cycle (see CDC website). To profile malarial lines for differential chemical responses and to identify inhibitors of malarial growth, an assay that measures P. falciparum growth and replication within erythrocytes was employed. This assay uses a DNA binding fluorescent dye (SYBR Green) to detect parasite DNA following cell lysis. Because mature erythrocytes lack DNA, only Plasmodium-derived DNA is detected. The P. falciparum line cp250, derived from a malarial isolate from Cambodia, (Mu, J., et al. 2010) was added to the panel of lines, Dd2, HB3, 7G8 and GB4 in this study. Laboratory of Assay Development and Screening Technology [ADST] and NIH Chemical Genomics Center [NCGC] Boston University, Chemistry Department, Center for Chemical Methodology and Library Development [CMLD-BU] NIH National Institute of Allergy and Infectious Diseases [NIAID]
ADST Assay Protocol Summary: The 1536-well SYBR Green viability assay was based on the method of Bennett et al (2004) and described previously in 1536-well format (Yuan J., et al. 2009). For screening 3 ul culture medium was dispensed into 1536 well black clear bottom plates (Aurora Biotechnologies) using a Multidrop Combi (Thermo Fisher Scientific Inc.), 23 nL compounds in DMSO were added by a pin transfer (Cleveland, P.H. and Koutz, P.J, 2005) using a pin tool-based delivery system (Kalypsys), and 5 ul of erythrocytes infected with P. falciparum one of five lines (cp250, Dd2, HB3, 7G8 or GB4, 0.3% parasitemia, 2.5% hematocrit final concentration) were added. The plates were incubated at 37C in a humidified incubator in 5% CO2 for 72 h, and 2 ul lysis buffer (20 mM Tris HCl, 10 mM EDTA, 0.16% saponin, 1.6% triton X, 10X SYBR Green I (supplied as 10,000X final concentration by Invitrogen) was added to each well. The plates were mixed for 25 sec with gentle shaking and incubated overnight at room temperature in the dark. The following morning, fluorescence intensity at 485(14) nm excitation and 535(25) nm emission wavelengths was measured on an EnVision (Perkin Elmer) plate reader. Plate reads were normalized relative to the control inhibitor (0.29 uM artemisinin) and vehicle (DMSO) wells present on each plate and then corrected by an algorithm using vehicle-only control plates at the beginning and end of the compound plate stack. References Shah, S. (2010). The Fever: how malaria has ruled humankind for 500,000 years. New York, Sarah Crichton Books. CDC web site, http://www.cdc.gov/malaria/about/biology/index.html Mu, J., Myers, R.A., Jiang, H., Liu, S., Ricklefs, S., Waisberg, M., Chotivanich, K., Wilairatana, P., Krudsood, S., White, N.J., et Plasmodium falciparum genome-wide scans for positive selection, recombination hot spots and resistance to antimalarial drugs Nature Genetics 2010, 42, pp 268-271 Bennett TN, Paguio, M., Gligorijevic, B., Seudieu, C., Kosar, A. D., Davidson, E., and Roepe, P. D. Novel, rapid, and inexpensive cell-based quantification of antimalarial drug efficacy Antimicrobial Agents Chemother. 2004, 48(5): pp 1807-10 Yuan J, Johnson RL, Huang RL, Wichterman J, Jiang HY, Hayton K, Fidock DA, Wellems TE, Inglese J, Austin CP, Su XZ. […]
Potency means the concentration at half of the fitted maximal effect.

Row | Structure (SMILES) | Potency
1 | C=CC[C@@H]1C=C[C@@H](Oc2ccc(OC)cc2)[C@H](CO)O1 | 1510 nM (active)
2 | N#Cc1ccc2c(c1)C[C@]1(CCCCN3C(=O)c4ccccc4C3=O)Oc3cc(-c4ccccc4)oc(=O)c3[C@H]2O1 | inactive
3 | CCN1C(=NCC(C)C)N[C@H](c2ccccc2)[C@H](C(=O)OC)[C@H]1C | inactive
4 | C=CCOC(=O)N[C@@H](CCc1ccccc1)C(C(C)=O)C(C)=O | inactive
5 | COC(=O)c1ccc(CN2C(=O)[C@]3(OCCC=C[C@@H]3C)c3ccccc32)cc1 | inactive
6 | CC(CCC(=O)OC[C@H]1O[C@H](C#Cc2ccccc2)C=C[C@H]1Oc1ccc(C)cc1)=NOC[C@@H](O)COCc1ccco1 | inactive
7 | O=c1oc2ccccc2c2c1[C@H]1O[C@](c3ccsc3)(Cc3ccccc31)O2 | inactive
8 | N#CCCn1cnc2c1NC=NC2Cl (stereo not given) | inactive
9 | COC(=O)CCCC1=CC2=C(c3ccccc3)C(=O)C(C)(OC(=O)C3CCCC3)C(=O)C2=CN1Cc1ccco1 (stereo not given) | inactive
10 | COC(=O)N[C@H](CC(C)=O)c1ccccc1 | inactive
11 | C=CCOC(=O)N[C@H](c1ccccc1)[C@H](C)C=CCC(=O)OC | inactive
12 | CCN1C(=NCC(C)C)N[C@@H](CCc2ccccc2)[C@H](C(=O)OC)[C@H]1C | inactive
13 | CCOC(=O)[C@@]1([C@@H](NC(=O)OC)c2ccccc2)CCCC1=O | inactive
14 | CC1(OC(=O)C2CCCC2)C(=O)C=C2C=C(c3ccsc3)N(C(CO)CO)C=C2C1=O (stereo not given) | inactive
15 | C=CC[C@@H]1C=C[C@H](ON=C(C)CCN2CCCc3nc(C)c(C)cc32)[C@H](CO)O1 | 1900 nM (active)
16 | CCN1C(=O)N(S(=O)(=O)C(F)(F)F)C(c2ccccc2)C(C(=O)OC)=C1C (stereo not given) | inactive
17 | COC(=O)[C@H]1[C@H](C)[C@@]2(O)c3ccccc3N(C)[C@@]1(C)[C@H]2O | inactive
18 | C=C1CN2C(=NC(c3ccccc3)C(C(=O)OC)=C2C)O1 (stereo not given) | inactive
19 | CC(C)CON=C1C[C@@H](O)[C@@H](O)[C@@H]2[C@H]3C(=O)N(Cc4ccccc4)C(=O)[C@@H]3CC[C@@H]12 | inactive
20 | CCN1C(=NCCc2ccc(Br)cc2)N[C@@H](c2ccccc2)[C@H](C(=O)OC)[C@H]1C | inactive

Row | Structure (SMILES) | Potency
21 | COc1ccc(COC(=O)NN=C2C[C@@H](O)[C@@H](O)[C@@H]3[C@H]4C(=O)N(Cc5ccccc5)C(=O)[C@@H]4CC[C@@H]23)cc1 | inactive
22 | COC(=O)C1=C(C)N(CC2CC2)C(=O)NC1CCc1ccccc1 (stereo not given) | inactive
23 | C[C@@H]1CC[C@H]2C(=O)O[C@@H](COc3ccc(C(C)(C)C)cc3)CN2[C@H]1c1ccc(Br)cc1 | inactive
24 | COC(=O)N[C@@H](c1ccccc1)[C@]1(C(C)=O)CCCC1=O | inactive
25 | CC(C)OC(=O)[C@@H]1CC[C@H](C)[C@@H](CCC[C@@H]2CC=C[C@H](CC#N)O2)O1 | inactive
26 | COC1=C[C@H](C(=O)N2CCCC2)[C@H](C)[C@@H](c2ccccc2)CC1=O | inactive
27 | COC(=O)C1=C(C(=O)OC)[C@@H]2N(C)c3ccccc3[C@@]23C[C@@H](C(=O)OC)N(C(=O)c2cccs2)C3=N1 | inactive
28 | COC(=O)CC=C[C@@H](C)[C@@H](C=NO[C@H](C)c1cn([C@H](CO)Cc2ccccc2)nn1)NS(=O)(=O)c1ccc(C)cc1 | inactive
29 | COC(=O)C1(C)C=C(Nc2ccc(OC)cc2)C(=O)N1c1ccc(OC)cc1 (stereo not given) | inactive
30 | CC(C)=CCCC(C)=CCON=C1C[C@@H](O)[C@@H](O)[C@@H]2[C@H]3C(=O)N(Cc4ccccc4)C(=O)[C@@H]3CC[C@@H]12 | inactive
31 | CC(=O)OC[C@H]1O[C@H](CC=NOC[C@@H](O)COCc2ccco2)C=C[C@H]1OC(C)=O | inactive
32 | COc1ccc(C(=O)Oc2cc(OC)cc(OC)c2C(C)=O)cc1 | inactive
33 | COc1cc2c(c(OC)c1OC)[C@@]1(c3ccccc3)CCCC[C@H]1[C@@H]2NC(=O)C(F)(F)F | inactive
34 | COC(=O)C1=C(C(=O)OC)[C@@H]2N(C)c3ccccc3[C@@]23CCC(=O)N(Cc2ccc4c(c2)OCO4)C3=N1 | inactive
35 | C#C[C@@H]1C=C[C@H](Oc2ccc(OC)cc2)[C@H](CO)O1 | inactive
36 | Cc1noc(C)c1S(=O)(=O)N1CCc2nc(COc3ccccc3)c3c(c2C1)CO[C@@H](C)C3 | inactive
37 | CC(=O)OC[C@H]1O[C@H](CC=NO[C@H](C)c2cn([C@@H]3COC[C@@H]3O)nn2)C=C[C@@H]1OC(C)=O | inactive
38 | Cc1cc2c(c(=O)o1)[C@H]1O[C@](c3ccsc3)(Cc3cc(C#N)ccc31)O2 | inactive
39 | COc1ccc(COC(=O)NN=C2C[C@@H](O)[C@@H](O)[C@@H]3[C@H]4C(=O)N([C@@H](C)c5ccccc5)C(=O)[C@@H]4CC[C@H]23)cc1 | inactive
40 | COCCN1C(=O)NC(CCc2ccccc2)C(C(=O)OC)=C1C (stereo not given) | inactive
